Experimental data from PubChem BioAssay (NCATS).
Records with an inconclusive call do not appear. Calls of active or inactive are those of the source. Calls follow the shape of the dose curve; as a rule, active = well fitted inhibition curve with a large enough effect; inconclusive = small, poorly fitted or top-dose-only effect; inactive = flat fitted curve, though single readings scatter.

Key:
[1] = qHTS profiling for inhibitors of Plasmodium falciparum proliferation (AID 504749); also: nearly all actives have a fitted effect of over 60% in size;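 as to activity, negative = inhibition: 0% = DMSO vehicle and full inhibition = artemisinin control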; conditions: P. falciparum in erythrocytes, SYBR Green DNA, 72 h
How it was run: (§1)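 Three-day growth assay of blood-stage parasites in erythrocytes (0.3% parasitemia, 2.5% hematocrit) at 37 C, 5% CO2, quantified by SYBR Green DNA staining after overnight detergent lysis.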

[2] = tested on: AA1029; experiment: as above; conditions: P. falciparum in erythrocytes, SYBR Green DNA, 72 h; series mostly up to 28.7 µM
How it was run: as §1

[3] = tested on: AS120; experiment: as above; conditions: P. falciparum in erythrocytes, SYBR Green DNA, 72 h; series mostly up to 28.7 µM
How it was run: as §1

[4] = tested on: ATS189; experiment: as above; conditions: P. falciparum in erythrocytes, SYBR Green DNA, 72 h; series mostly up to 28.7 µM
How it was run: as §1

[5] = tested on: ATS95; experiment: as above; conditions: P. falciparum in erythrocytes, SYBR Green DNA, 72 h; series mostly up to 28.7 µM
How it was run: as §1

[6] = tested on: CP185; experiment: as above; conditions: P. falciparum in erythrocytes, SYBR Green DNA, 72 h; series mostly up to 28.7 µM
How it was run: as §1

[7] = tested on: CP191; experiment: as above; conditions: P. falciparum in erythrocytes, SYBR Green DNA, 72 h; series mostly up to 28.7 µM
How it was run: as §1

[8] = tested on: CP192; experiment: as above; conditions: P. falciparum in erythrocytes, SYBR Green DNA, 72 h; series mostly up to 28.7 µM
How it was run: as §1

[9] = tested on: CP194; experiment: as above; conditions: P. falciparum in erythrocytes, SYBR Green DNA, 72 h; series mostly up to 28.7 µM
How it was run: as §1

[10] = tested on: CP201; experiment: as above; conditions: P. falciparum in erythrocytes, SYBR Green DNA, 72 h; series mostly up to 28.7 µM
How it was run: as §1

[11] = tested on: CP211; experiment: as above; conditions: P. falciparum in erythrocytes, SYBR Green DNA, 72 h; series mostly up to 28.7 µM
How it was run: as §1

[12] = tested on: CP215; experiment: as above; conditions: P. falciparum in erythrocytes, SYBR Green DNA, 72 h; series mostly up to 28.7 µM
How it was run: as §1

[13] = tested on: CP217; experiment: as above; conditions: P. falciparum in erythrocytes, SYBR Green DNA, 72 h; series mostly up to 28.7 µM
How it was run: as §1

[14] = tested on: 7G8; experiment: as above; conditions: P. falciparum in erythrocytes, SYBR Green DNA, 72 h; series mostly up to 28.7 µM
How it was run: as §1

[15] = tested on: 3D7; experiment: as above; conditions: P. falciparum in erythrocytes, SYBR Green DNA, 72 h; series mostly up to 28.7 µM
How it was run: as §1

[16] = tested on: C2A; experiment: as above; conditions: P. falciparum in erythrocytes, SYBR Green DNA, 72 h; series mostly up to 28.7 µM
How it was run: as §1

[17] = tested on: CP203; experiment: as above; conditions: P. falciparum in erythrocytes, SYBR Green DNA, 72 h; series mostly up to 28.7 µM
How it was run: as §1

[18] = at 28.7 µM (top of the series), parasite line B
[19] = at 28.7 µM (top of the series), parasite line A
[20] = at 12.8 µM (top of the series), parasite line A
[21] = at 12.8 µM (top of the series), parasite line B
Potency is read from the fitted curve at half-maximal effect.

COC(=O)[C@@H](N)Cc1ccc(O)c(O)c1
inactive: activity, negative = inhibition [1, 18] -10.7% | Potency [2] | Potency [3] | Potency [4] | Potency [5] | Potency [6] | Potency [7] | Potency [8] | Potency [9] | Potency [10] | Potency [11] | Potency [12] | Potency [13]

Cc1nc2sccn2c(=O)c1CCN1CCC(=C(c2ccc(F)cc2)c2ccc(F)cc2)CC1
inactive: Potency [8] | Potency [10] | Potency [11]
active: Potency [14] 10 µM | Potency [3] 11.2 µM

CN1C[C@H](C(=O)N[C@]2(C)O[C@@]3(O)[C@@H]4CCCN4C(=O)[C@H](Cc4ccccc4)N3C2=O)C[C@@H]2c3cccc4[nH]cc(c34)C[C@H]21
active: Potency [9] 12 µM | Potency [11] 12 µM | Potency [12] 13.5 µM

CCn1cc(C(=O)O)c(=O)c2cc3c(cc21)OCO3
inactive: activity, negative = inhibition [1, 19] -8.68% | activity, negative = inhibition [1, 18] -3.36% | Potency [15] | Potency [2] | Potency [3] | Potency [4] | Potency [5] | Potency [16] | Potency [6] | Potency [7] | Potency [8] | Potency [9] | Potency [10] | Potency [11] | Potency [12] | Potency [13]

O=C(CCCN1CCC(O)(c2cccc(C(F)(F)F)c2)CC1)c1ccc(F)cc1
inactive: Potency [10]
active: Potency ([1]; parasite line A) 8.91 µM | Potency ([1]; parasite line B) 8.91 µM | Potency [14] 3.98 µM | Potency [2] 7.08 µM | Potency [3] 7.94 µM | Potency [4] 8.91 µM | Potency [5] 10 µM | Potency [16] 11.2 µM | Potency [7] 7.94 µM | Potency [12] 10.7 µM

CCC(=O)c1ccc2c(c1)N(CCCN(C)C)c1ccccc1S2
inactive: activity, negative = inhibition [1, 19] -23.2% | activity, negative = inhibition [1, 18] -3.51% | Potency [15] | Potency [6] | Potency [8]

COc1ccc(CCN(C)CCCC(C#N)(c2cc(OC)c(OC)c(OC)c2)C(C)C)cc1OC (centres undefined)
active: Potency [14] 10 µM

C=CCc1ccccc1OCC(O)CNC(C)C (centres undefined)
inactive: activity, negative = inhibition [1, 19] -5.93% | Potency [15] | Potency [16]
active: Potency [14] 8.91 µM | Potency [2] 10 µM | Potency [3] 4.47 µM | Potency [9] 15.1 µM | Potency [17] 10.7 µM

C#CCN(C)CCCOc1ccc(Cl)cc1Cl
inactive: activity, negative = inhibition [1, 19] 6.5% | activity, negative = inhibition [1, 18] 12.2% | Potency [15] | Potency [2] | Potency [3] | Potency [4] | Potency [5] | Potency [16] | Potency [6] | Potency [7] | Potency [8] | Potency [9] | Potency [10] | Potency [11] | Potency [12] | Potency [13]

CN(C)C/C=C(/c1ccc(Br)cc1)c1cccnc1
active: Potency [14] 8.91 µM
inactive: activity, negative = inhibition [1, 19] -2.53% | Potency [15] | Potency [4] | Potency [16] | Potency [6] | Potency [9] | Potency [10] | Potency [12] | Potency [13]

Fc1ccc(C(c2ccc(F)cc2)N2CCN(C/C=C/c3ccccc3)CC2)cc1
active: Potency [14] 4.47 µM | Potency [3] 10 µM

CN(C)CCCN1c2ccccc2Sc2ccc(C(F)(F)F)cc21
inactive: Potency [5] | Potency [16] | Potency [8] | Potency [10] | Potency [11]
active: Potency [14] 5.01 µM

CN(C)CCOC(=O)COc1ccc(Cl)cc1
inactive: activity, negative = inhibition [1, 20] 18.7% | activity, negative = inhibition [1, 21] -4.94% | Potency [14] | Potency [2] | Potency [3] | Potency [4] | Potency [5] | Potency [16] | Potency [6] | Potency [7] | Potency [8] | Potency [10] | Potency [11] | Potency [12] | Potency [13]

NC(=Nc1ccccc1)Nc1ccccc1
inactive: activity, negative = inhibition [1, 19] -14.1% | activity, negative = inhibition [1, 18] -13.7% | Potency [15] | Potency [2] | Potency [3] | Potency [4] | Potency [5] | Potency [16] | Potency [6] | Potency [7] | Potency [8] | Potency [9] | Potency [10] | Potency [17] | Potency [11] | Potency [12] | Potency [13]

CC1=NS(=O)(=O)c2cc(Cl)ccc2N1
inactive: activity, negative = inhibition [1, 19] -21.1% | Potency [15] | Potency [14] | Potency [2] | Potency [4] | Potency [5] | Potency [16] | Potency [8] | Potency [9] | Potency [10] | Potency [17] | Potency [11] | Potency [12] | Potency [13]

Brc1c(NC2=NCCN2)ccc2nccnc12
active: Potency [14] 11.2 µM
inactive: activity, negative = inhibition [1, 19] 0% | activity, negative = inhibition [1, 18] 3.95% | Potency [2] | Potency [3] | Potency [5] | Potency [16] | Potency [6] | Potency [8] | Potency [9] | Potency [10] | Potency [11] | Potency [12] | Potency [13]

NC1=NCC2c3ccccc3Cc3ccccc3N12 (centres undefined)
inactive: activity, negative = inhibition [1, 19] -23% | Potency [15] | Potency [2] | Potency [3] | Potency [4] | Potency [5] | Potency [16] | Potency [6] | Potency [8] | Potency [9] | Potency [10] | Potency [11] | Potency [13]

CN1CCN(C2=Nc3ccccc3Oc3ccc(Cl)cc32)CC1
inactive: activity, negative = inhibition [1, 20] 4.87% | activity, negative = inhibition [1, 21] -8.95% | Potency [15] | Potency [2] | Potency [3] | Potency [4] | Potency [5] | Potency [16] | Potency [6] | Potency [7] | Potency [8] | Potency [9] | Potency [10] | Potency [11] | Potency [12] | Potency [13]

CC(C)(C)c1ccc(C(=O)CCCN2CCC(OC(c3ccccc3)c3ccccc3)CC2)cc1
active: Potency ([1]; parasite line A) 10 µM | Potency [15] 7.94 µM | Potency [14] 3.55 µM | Potency [2] 10 µM | Potency [3] 6.31 µM | Potency [4] 10 µM | Potency [5] 8.91 µM | Potency [13] 7.94 µM

COc1cc(C(=O)OCCCN2CCCN(CCCOC(=O)c3cc(OC)c(OC)c(OC)c3)CC2)cc(OC)c1OC
active: Potency [15] 11.2 µM | Potency [14] 8.91 µM | Potency [2] 11.2 µM | Potency [3] 10 µM | Potency [4] 8.91 µM | Potency [7] 12.6 µM
